The source made the active and inactive calls.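 Rule for the calls, unless noted: active = inhibition at or above 50% at 10 µM; inactive = inhibition below 50%.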

A short description of assay [1]: inhibitors of TNFa-induced NFkB p65 translocation, primary screen, imaging, HUVEC, MLSMR starter and 10KST1 sets (AID 438;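 active = inhibition above 20% together with a positive visual image hit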;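 note: compound added about 3h40 before a 20 min TNFalpha stimulation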;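 for inhibition: signal is the nuclear over cytoplasmic p65 intensity ratio per well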). Conditions: HUVEC TNFa-induced p65 nuclear translocation; cell count: measured here: nuclei count (cytotoxicity indicator), at 2.08 µM; inhibition: at 2 µM, stronger effect = higher value, 0% TNFa-plus-vehicle, 100% no-TNFa wells.
A short description of assay [2]: reduction of polyQ htt aggregates in cells – imaging, exon1htt(103Q)mCFP cells, high-content imaging, primary screen (AID 483;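 active = visual image review flags a hit and inhibition of aggregation exceeds 20%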;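 note: compound exposure lasted 3 days before fixation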;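 for nuclei count: percent of the per-plate median nuclei count of sample wells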). Conditions: exon1htt(103Q)mCFP cell line, aggregate imaging, at 2 µM; inhibition of aggregation: stronger effect = higher value; nuclei count: measured here: cell count, toxicity.
Assay [3] is described as follows: endothelial E-selectin expression blockers – imaging, HUVEC, immunofluorescence, MLSMR starter and 10KST1 sets, primary screen (AID 487;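 active = visually confirmed hit in the image check and inhibition above 20%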;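 for inhibition: signal is fraction of cell area covered by stained E-selectin grains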;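 for nuclei count: 100% = median nuclei count of all wells on the same plate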). As to conditions: HUVEC TNFalpha-induced E-selectin immunofluorescence imaging, at 2 µM; inhibition: stronger effect = higher value; nuclei count: measured here: cell number, toxicity.
The target of assay [4] is Voltage-gated potassium channel subunit beta-2 (Rattus norvegicus) (UniProt P62483). The assay can be described thus: inhibitors of rat Kvbeta2 reductase activity – biochemical, NADPH fluorescence, primary screen (AID 622;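 active = fluorescence slope higher than the sample average by over 3 SD, cut at about -0.22 in these data, passing the limit was not always enough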;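 note: slope of raw intensity against log time taken from 70 to 1610 s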). As to conditions: recombinant KvBeta, 4-cyanobenzaldehyde reduction, at 10 µM, stronger effect = higher value.
The target is the same in assay [5]. Put plainly: enhancers of rat Kvbeta2 NADPH turnover – biochemical, NADPH fluorescence, primary screen (AID 623;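 active = NADPH fluorescence slope more negative than the mean of all samples by about 3 SD, 99.7% confidence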;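 note: fluorescence intensity change per second fitted from 20 to 320 s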). As to conditions: Recombinant KvBeta, NADPH fluorescence decrease slope, 10 min; at 10 µM; stronger effect = lower value.
The target of assay [6] is Alpha-2C adrenergic receptor (Homo sapiens) (UniProt P18825). Put plainly: compounds altering alpha2C-coupled GIRK flux – cell-based, HEK293 alpha2C/GIRK1/2, thallium flux, primary screen (AID 624;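 active = fluorescence slope after compound addition differing from the mean of all screened samples at 99.7% confidence, in either direction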;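 note: slope of fluorescence ratio to pre-addition baseline per second over 15 to 24 s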). As to conditions: thallium flux BTC fluorescence, at 10 µM, actives lie on both sides.
The nature of assay [7]: blockers of RIG-like receptor reporter activation – cell-based, Sendai virus stimulus, luciferase, 10K MLSCN set, TLR/RLR signaling modifier project, primary screen (AID 602276).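 Note: firefly luciferase from ISG56 promoter only with Renilla not read in this screen; 0% = Sendai virus plus DMSO and 100% = medium plus DMSO without virus.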 As to conditions: HEK293 RL24 IRF3 luciferase reporter, at 10 µM, stronger effect = higher value.
The nature of assay [8]: TLR3 IRF3 reporter activation blockers – cell-based, poly I:C stimulus, luciferase, 10K MLSCN set, primary screen (AID 602277;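 active = inhibition of the reporter signal at or above 50%; inactive = inhibition below 50%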). As to conditions: HEK293-TLR3 RL24 IRF3 luciferase reporter, at 10 µM, stronger effect = higher value.

Sequence of Voltage-gated potassium channel subunit beta-2 (Rattus norvegicus) (P62483 whole entry, looked up): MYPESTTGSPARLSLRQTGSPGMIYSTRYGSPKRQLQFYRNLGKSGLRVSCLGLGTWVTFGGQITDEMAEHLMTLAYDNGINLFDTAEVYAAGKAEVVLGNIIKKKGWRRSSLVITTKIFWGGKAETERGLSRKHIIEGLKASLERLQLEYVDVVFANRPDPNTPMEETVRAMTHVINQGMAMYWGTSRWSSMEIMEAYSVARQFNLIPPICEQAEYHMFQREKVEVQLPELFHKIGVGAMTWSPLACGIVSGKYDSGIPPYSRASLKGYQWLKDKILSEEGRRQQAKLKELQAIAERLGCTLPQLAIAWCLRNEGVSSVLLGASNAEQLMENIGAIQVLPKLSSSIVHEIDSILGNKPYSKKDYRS
Sequence of Alpha-2C adrenergic receptor (Homo sapiens) (P18825 whole entry, looked up): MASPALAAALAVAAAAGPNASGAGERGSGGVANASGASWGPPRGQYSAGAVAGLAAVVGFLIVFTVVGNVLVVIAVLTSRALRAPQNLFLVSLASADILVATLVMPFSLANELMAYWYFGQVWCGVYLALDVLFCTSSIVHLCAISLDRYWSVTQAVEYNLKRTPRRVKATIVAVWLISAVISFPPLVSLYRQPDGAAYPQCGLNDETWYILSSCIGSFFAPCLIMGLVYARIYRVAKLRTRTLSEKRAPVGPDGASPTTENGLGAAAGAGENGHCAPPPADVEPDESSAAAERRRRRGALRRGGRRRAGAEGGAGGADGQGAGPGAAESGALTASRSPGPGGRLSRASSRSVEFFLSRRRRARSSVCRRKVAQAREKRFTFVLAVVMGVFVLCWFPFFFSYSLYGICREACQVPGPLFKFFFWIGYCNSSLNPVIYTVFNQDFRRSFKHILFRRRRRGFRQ

Take `CC(C)c1nnc(NC(=O)C2CCCCC2)s1`: the cell count in assay [1] stood at 571. Further, the inhibition in assay [1] is -5.2% (inactive); in assay [3] it was 20.2% (inactive); in assay [7], -16.4% (inactive); in assay [8] it was -54.8% (inactive). In addition, in assay [2], the inhibition of aggregation is 22.8% (inactive). For the same compound, the nuclei count in assay [2] was 40.4%; in assay [3], 76.2%. The fluorescence slope in assay [4] was -0.421 (inactive). Moreover, the NADPH fluorescence slope in assay [5] is -6.4e-05 (inactive). Further, the slope in assay [6] was 0.00517 (inactive).
In the case of `Cn1c(=O)c2c(nc(Br)n2CCSc2nnnn2-c2ccccc2)n(C)c1=O`, the cell count in assay [1] worked out at 294. Further, the inhibition is -3.4% (inactive) in assay [1], -7.6% (inactive) in assay [3], 1.27% (inactive) in assay [7] and 1.27% (inactive) in assay [8]. In assay [2], the inhibition of aggregation was 19% (inactive). In addition, the nuclei count in assay [2] is 94.6%; in assay [3], 74.1%. For the same compound, in assay [4], the fluorescence slope is -0.36 (inactive). Also, the NADPH fluorescence slope in assay [5] is -4.2e-05 (inactive). Also, the slope in assay [6] is 0.00509 (inactive).
On to `N#Cc1ccccc1Cn1c(=O)n(Cc2ccc(C(=O)NCc3ccco3)cc2)c(=O)c2sccc21`, for which, in assay [1], the cell count came to 865. In addition, the inhibition in assay [1] was -0.6% (inactive); in assay [3], -55.6% (inactive); in assay [7], 11.4% (inactive); in assay [8] it was 17.2% (inactive). The inhibition of aggregation in assay [2] was 9.3% (inactive). The nuclei count is 120% in assay [2] and 115% in assay [3]. Also, the fluorescence slope in assay [4] was -0.577 (inactive). The NADPH fluorescence slope in assay [5] was -4.1e-05 (inactive). In addition, the slope in assay [6] is 0.00686 (inactive).
With `COc1ccccc1CN1CCCC(C(=O)N(C)Cc2ccccc2)C1` (centres undefined), in assay [1], the cell count came to 739. The inhibition in assay [1] is -3.4% (inactive); in assay [3], -218% (inactive); in assay [7], 7.15% (inactive); in assay [8], 33.5% (inactive). In addition, the inhibition of aggregation in assay [2] was 23.6% (inactive). The nuclei count in assay [2] came to 99.1%; in assay [3] it was 126%. For the same compound, the fluorescence slope in assay [4] was -0.37 (inactive). In addition, in assay [5], the NADPH fluorescence slope is -9.6e-06 (inactive). Besides, in assay [6], the slope was 0.00506 (inactive).
As to `O=C(NCc1ccco1)c1cnc2n(c1=O)CCS2`, the cell count in assay [1] was determined as 188. The inhibition is 4.4% (inactive) in assay [1], 7.8% (inactive) in assay [3], 10% (inactive) in assay [7] and 2.98% (inactive) in assay [8]. In addition, the inhibition of aggregation in assay [2] was 5.7% (inactive). Also, the nuclei count turned out to be 66.8% in assay [2] and 93.2% in assay [3]. In addition, the fluorescence slope in assay [4] was -0.419 (inactive). Further, the NADPH fluorescence slope in assay [5] was -1.2e-05 (inactive). The slope in assay [6] is 0.00633 (inactive).
`CC1CN=C(N(C(=O)Nc2ccccc2)c2ccc(S(=O)(=O)N3CCOCC3)cc2)S1` (centres undefined): in assay [1], the cell count was 476. Moreover, the inhibition was -4.8% (inactive) in assay [1], -38.9% (inactive) in assay [3], 3.57% (inactive) in assay [7] and 6.41% (inactive) in assay [8]. In assay [2], the inhibition of aggregation is 11.9% (inactive). The values for the nuclei count in assay [2] and in assay [3] were 95.4% and 112%, respectively. In addition, in assay [4], the fluorescence slope was -0.356 (inactive). For the same compound, the NADPH fluorescence slope in assay [5] was -5.2e-05 (inactive). For the same compound, the slope in assay [6] was 0.00838 (inactive).
Regarding `CCOC(=O)/N=C(/NC(=O)Nc1ccc(C(=O)OCC)cc1)OC`, the cell count in assay [1] is 266. The inhibition in assay [1] is -3.6% (inactive); in assay [3] it was 7.6% (inactive); in assay [7] it was 13.9% (inactive); in assay [8], 23.9% (inactive). Besides, the inhibition of aggregation in assay [2] was 17% (inactive). In addition, the results for the nuclei count in assay [2] and in assay [3] were 92.2% and 108%, respectively. The fluorescence slope in assay [4] is -0.583 (inactive). For the same compound, in assay [5], the NADPH fluorescence slope was -6e-05 (inactive). In addition, the slope in assay [6] was 0.00625 (inactive).
As for `Oc1ccc(-c2n[nH]c(=S)n2Cc2ccccc2)cc1`, in assay [1], the cell count came to 409. Also, the inhibition in assay [1] is 9.6% (inactive); in assay [3], -75.1% (inactive); in assay [7], -8.79% (inactive); in assay [8] it was -1.56% (inactive). In addition, in assay [2], the inhibition of aggregation was -13.1% (inactive). Besides, the figures for the nuclei count in assay [2] and in assay [3] were 109% and 116%, respectively. Moreover, in assay [4], the fluorescence slope is -0.485 (inactive). The NADPH fluorescence slope in assay [5] is 4.7e-05 (inactive). For the same compound, the slope in assay [6] is 0.00348 (inactive).
Consider `CN(C#N)c1nc(N2CCOCC2)nc(N2CCOCC2)n1`, for which the cell count in assay [1] was found to be 424. The inhibition is -3.8% (inactive) in assay [1], -192% (inactive) in assay [3], 16.7% (inactive) in assay [7] and 20% (inactive) in assay [8]. For the same compound, the inhibition of aggregation in assay [2] was -5.5% (inactive). Besides, the nuclei count in assay [2] came out at 104%; in assay [3], 105%. In addition, in assay [4], the fluorescence slope is -0.612 (inactive). In assay [5], the NADPH fluorescence slope is 6.7e-06 (inactive). Further, the slope in assay [6] was 0.00573 (inactive).
On to `CCN(CC)CCN1C(=O)Cn2c(C)c(C)c3cccc1c32`, for which the cell count in assay [1] was found to be 426. Besides, the inhibition is -6.7% (inactive) in assay [1], -102% (inactive) in assay [3], 15% (inactive) in assay [7] and 24.1% (inactive) in assay [8]. In assay [2], the inhibition of aggregation was 18.6% (inactive). For the same compound, the nuclei count stood at 93.7% in assay [2] and 232% in assay [3]. Further, the fluorescence slope in assay [4] was -0.434 (inactive). In assay [5], the NADPH fluorescence slope is -1.1e-05 (inactive). Besides, the slope in assay [6] is 0.00506 (inactive).
In the case of `Cn1c2c(c(=O)n(C)c1=O)C(c1cccc(Br)c1)C1C(=O)c3ccccc3C1=N2` (centres undefined), the cell count in assay [1] worked out at 720. Also, the inhibition in assay [1] is -5.8% (inactive); in assay [3], 3.3% (inactive); in assay [7] it was 8.12% (inactive); in assay [8], 12.5% (inactive). Moreover, in assay [2], the inhibition of aggregation is 2.7% (inactive). Also, the nuclei count in assay [2] was found to be 110%; in assay [3], 109%. Besides, the fluorescence slope in assay [4] is -0.585 (inactive). The NADPH fluorescence slope in assay [5] is -6.2e-05 (inactive). For the same compound, in assay [6], the slope is 0.00438 (inactive).
Regarding `CCOC(=O)c1oc2ccccc2c1CSc1nnnn1-c1ccc(C)cc1`, the cell count in assay [1] is 371. Besides, the inhibition in assay [1] is -3.4% (inactive); in assay [3] it was -60.7% (inactive); in assay [7] it was -16.8% (inactive); in assay [8], 1.2% (inactive). Besides, the inhibition of aggregation in assay [2] is 8.2% (inactive). The nuclei count in assay [2] came out at 88.1%; in assay [3] it was 106%. Besides, the fluorescence slope in assay [4] is -0.613 (inactive). For the same compound, the NADPH fluorescence slope in assay [5] was -2.5e-05 (inactive). The slope in assay [6] was 0.00768 (inactive).
Turning to `Cn1c(=O)[nH]c(=O)c2c1nc(N1CCNCC1)n2CCOc1ccccc1`, in assay [1], the cell count was found to be 321. Besides, the inhibition in assay [1] is -3.8% (inactive); in assay [3] it was -91.3% (inactive); in assay [7], -11.6% (inactive); in assay [8] it was 1.53% (inactive). Moreover, the inhibition of aggregation in assay [2] was 2.5% (inactive). Besides, the figures for the nuclei count in assay [2] and in assay [3] were 104% and 124%, respectively. For the same compound, the fluorescence slope in assay [4] is -0.513 (inactive). In addition, the NADPH fluorescence slope in assay [5] is 4.4e-05 (inactive). In assay [6], the slope was 0.00611 (inactive).
Consider `CCCN(CCC)S(=O)(=O)c1ccc(NS(C)(=O)=O)cc1`, for which, in assay [1], the cell count stood at 399. Also, the inhibition in assay [1] was 3.4% (inactive); in assay [3] it was -126% (inactive); in assay [7], 6.07% (inactive); in assay [8], 12.8% (inactive). Also, the inhibition of aggregation in assay [2] is -3% (inactive). For the same compound, the nuclei count in assay [2] is 108%; in assay [3], 107%. The fluorescence slope in assay [4] was -0.391 (inactive). Moreover, the NADPH fluorescence slope in assay [5] is 1e-05 (inactive). In addition, the slope in assay [6] was 0.00362 (inactive).

The values are drawn from PubChem BioAssay.
